PubChem BioAssay (NCI)
The panel holds about 83,000 compounds, 20% with a hit somewhere; the sample as a whole holds those more often.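 Cells were grown in 96-well plates and exposed to the test compound at a single concentration for 48 hours; results are reported as percent growth, with values below 10 considered active.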 A number with no mark means an inactive call. The source made the active and inactive calls.

The compounds below were run on CCRF-CEM leukemia (assay: NCI-60 one-dose screen, 48 h (100 = growth as untreated, 0 = no growth, -100 = all killed)). Details: 10 µM unless noted.

Row | Compound | growth
1 | CC1(C)OC2COC3(C(=O)O)OC(C)(C)OC3C2O1 (stereo not drawn) | 128%
2 | Cc1ccc(Cn2c(-c3cccs3)nc3ccccc32)cc1 | 90.3%
3 | COc1cc2c(cc1OC)C1(C)N(CC2)C(=O)OC1(C)C (stereo not drawn) | 106%
4 | Cc1cc(-c2ccccc2)c(C)n1Cc1ccc(Cl)cc1 | 43.5%
5 | CCN(Cc1ccccc1)c1ccc(SC#N)cc1 | 13%
6 | O=C1Nc2ccc(Br)cc2C1=N/C=c1\[nH]c(=O)/c(=C/c2ccc(Cl)cc2)s1 | 87.9%
7 | COc1ccc(-c2nc(-c3ccccc3)c(-c3ccccc3)n2C2CC2)cc1OC1CCCCC1 | 30.5%
8 | CC(=O)Nc1ccc(S(=O)(=O)N2C(=O)CCC2C(=O)Nc2ccccc2)cc1 (stereo not drawn) | 17.7%
9 | COc1cc(CNC(=O)CCSc2nc3ccccc3c(=O)n2Cc2cc(OC)c(OC)c(OC)c2)cc(OC)c1OC | 35.5%
10 | O=C(CN1CCN(c2cc3c(cc2F)c(=O)c(C(=O)O)cn3C2CC2)CC1)Nc1ccc(C(=O)/C=C/c2ccccc2)cc1 | 15.2%
11 | CC(C)N(Cc1ccc(CN(C(=O)CCl)C(C)C)cc1)C(=O)CCl | -29.4% (active)
12 | COc1ccc(/C=C/c2cc(N3CCOCC3)c3cc(F)c(F)cc3n2)cc1OC | 12.3%
13 | COc1cccc(-n2cc(-c3nc(Cl)c4ccccc4n3)nn2)c1 | 103%
14 | CCNC(=O)C1CCCN1C(=O)C(CCCN=C(N)N)NC(=O)C(CC(C)C)NC(=O)C(CC(C)C)NC(=O)C(Cc1ccc(O)cc1)NC(=O)C(CO)NC(=O)C(Cc1c[nH]c2ccccc12)NC(=O)C(Cc1cnc[nH]1)NC(=O)C1CCC(=O)N1 (stereo not drawn) | 54.5%
15 | Nc1c(C(=O)Nc2cccc(Cl)c2Cl)sc2nc3c(cc12)C(=O)CCC3 | 86.2%
16 | COc1cc(C2C=C(C)N=C3SC(C)=NN32)cc(OC)c1OC (stereo not drawn) | 91.8%
17 | Nc1c(C(=O)Nc2cccc(C(F)(F)F)c2)sc2nc3c(cc12)CCCCCC3 | 51%
18 | O=Nc1c(-c2c(O)[nH]c3ccc([N+](=O)[O-])cc23)[nH]c2ccc(O)cc12 | 0.486% (active)
19 | c1cc(-c2ccc3c(c2)OCO3)n2nccc2n1 | 100%

Row | Compound | growth
20 | Nc1c(C(=O)Nc2cccc([N+](=O)[O-])c2)sc2nc3c(cc12)C(O)CCC3 (stereo not drawn) | 37.2%
21 | CCn1cc(C(=O)O)c(=O)c2cc(F)c(N3CCN(S(=O)(=O)c4ccc(Cl)cc4Cl)CC3)cc21 | 2.78% (active)
22 | CN1C(=O)[C@H]2c3c1cccc3[C@@]13NC(=O)O[C@H]1[C@H](CCC3(C)C)C2(C)C | 94.5%
23 | CN1CCN(c2ccc3cc(-c4nc5ccccc5[nH]4)c(=O)oc3c2)CC1 | 73.6%
24 | Cc1ccc(Cn2c(-c3nonc3N)nc3ccccc32)cc1 | 67.2%
25 | CCc1cccc(C)c1NC(=O)c1sc2nc3c(cc2c1N)C(=O)CCC3 | 9.81% (active)
26 | COc1cc(-c2cc(/C=C3\CCCCC3=O)[nH]n2)cc(OC)c1OC | 69.5%
27 | FC(F)(F)c1cccc(-n2nnc3cnc(Nc4ccc(N5CCCCC5)cc4)nc32)c1 | 34.1%
28 | Cc1ccc(OCCn2c(C)nn(-c3ccc(Cl)cc3)c2=O)cc1 | 99.9%
29 | CN1CCN(CCCOc2ccc3nc(Nc4ccc(C(F)(F)F)c(Cl)c4)ccc3c2)CC1 | 3.91% (active)
30 | COc1cc(Cn2c(SCC(=O)Nc3cc(OC)c(OC)c(OC)c3)nc3ccccc3c2=O)cc(OC)c1OC | 101%
31 | c1ccc(CCn2nnc3c(Nc4ccc(N5CCOCC5)cc4)ncnc32)cc1 | 71.6%
32 | CCCC1OC(c2ccc(C(C)C)cc2)OCC1CC (stereo not drawn) | 95.9%
33 | Oc1ccc(N=Cc2ccccc2)cc1 | 5.42% (active)
34 | COc1cccc(NC(=O)c2sc3nc4c(cc3c2N)CCCC4)c1 | 13.6%
35 | Cn1cc(C=O)c2ccccc21 | 90.6%
36 | O=C1CCCCN1CCCCC#Cc1ccccc1C#Cc1ccc([N+](=O)[O-])cc1 | 21.4%
37 | O=C(c1ccncc1)N1N=C(c2ccc(Cl)cc2)CC1c1c[nH]c2ccccc12 (stereo not drawn) | 56.7%
38 | Cc1cc2c(c(=O)o1)C(c1ccc(OC(=O)N3CCOCC3)cc1)C(C#N)=C(N)O2 (stereo not drawn) | 111%
